# Reference: the supplement of paper PMC10338343
# ± gives the standard deviation.
# Tested on: MILI (PIWIL2) piRISC loaded with L1MC piRNA (26 nt)
# Test: pre-steady-state target cleavage rate (min^-1); guide: L1MC piRNA 5'p-UAACUAAAUACUAUGCAAGCUGUAGG; MIWI and MILI are mouse PIWI proteins and EfPiwi is from a freshwater sponge; tags in brackets are library labels; higher = faster piRNA-guided slicing of the target
# Settings: auxiliary factor: 500 nM mouse GTSF1
# Summary of the method: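 For Cleave-'n-Seq, a transcribed, DNA-blocked target RNA library […] met 1 nM active affinity-purified piRISC with one synthetic guide at 33 °C for 0–8 or 0–960 min in HEPES–potassium acetate buffer, with or without 500 nM GTSF1 partner protein. Uncleaved targets were sequenced and normalised to depth and weakly complementary targets, with three trials pooled and k3 capped at 0.0001 min^-1. A burst-and-steady-state fit supplied the pre-steady-state cleavage rate.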
# 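Also: 1 nM active piRISC with 0.1 nM target library at 33 °C single turnover.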
row,Sequence,pre-steady-state target cleavage rate
1,UCCUGCUACAGCUUGCAUAGUAUUUUGAAA,0.112 ± 0.029
2,UCCUGGAUCUGCUUGCAUAGAAUUUAGUUA,0.0261 ± 0.0069
3,UCCUGGAACAGGAUGCAUAGUAUUUAGAAA,0.0732 ± 0.017
4,UCCUCCUAGUCCUUGCAUAGUAUUUACAAA,0.0299 ± 0.0097
5,UCCUGGAACAGCAACCAUAGUAUUUAGUAA,0.143 ± 0.019
6,UCCUGGAACAGCUUGCAUAGAUAUUAGUUA,0.0112 ± 0.0053
7,UCCUGGAUGUCGUUGCUUAGUAAUUAGUUA,0.0131 ± 0.0058
8,UCCUCCUACAGCUUGCAUGAGUAUUUAGUUA,0.011 ± 0.0056
9,UCCUGGAACAGCAUGCAUAGAAUUUAGUUA,0.0767 ± 0.018
10,UCCUGGUACAGCUUGCAAAGUAUUUACAAA,0.0115 ± 0.0055
11,UCCUGGAUGAGCUUGCUUAGUAUUUAGAAA,0.0548 ± 0.017
12,UCCUGGAUGUGCUUGCAUAGAAUUUAGUUA,0.0203 ± 0.0071
13,UCCUGGAUGUCGUUCAUAGUAUUUAGUUA,0.013 ± 0.0035
14,UCCUGGAUGUCCUUGCAAUCUAUUUAGUUA,0.00463 ± 0.0037
15,UCCUGGAUGUCGAAGCAUAGUAUUUAGUAUA,0.0394 ± 0.0091
16,UCCUGGAUGUGCUUGCAUAGUAUUUAGGUA,0.0373 ± 0.011
17,UCCUGCUACAGCUUGCAAUGUAUUUAGUAA,0.124 ± 0.023
18,UCCUGGAUGUCCUUGCAUAGUAUUUUGUUA,0.0499 ± 0.0089

row,Sequence,pre-steady-state target cleavage rate
1,UCCUGGAUCACGUUGCAUAGUAUUUUCAAA,0.0743 ± 0.025
2,UCCUGGAUCAGCUAGCAUAGUAUUUACUUA,0.134 ± 0.018
3,UCCUGGAUGAGCUUGGAUACUAUUUAGUUA,0.00767 ± 0.0035
4,UCCUGGAUCAGGAAGCAUAGUAUUUAGAAA,0.0247 ± 0.0063
5,UCCUGGAUGUCGAUGCAUAGUAUUUCGUUA,0.0116 ± 0.0056
6,UCCUGGAACAGCUUGCAUACUAUUUUCAAA,0.0161 ± 0.0061
7,UCCUGGUACAGCAAGCAUAGUAUUUAGAAA,0.104 ± 0.031
8,UCCUGGUAGAGCUUGCAUAGUAUUUACAAA,0.015 ± 0.0066
9,UCCUGCUACAGCUUGCAAUGUAUUUACAAA,0.0477 ± 0.014
10,UCCUGGUACAGCUUGCAUAGUAAUUAGAAA,0.0664 ± 0.018
11,UCCUGGAUGUGCUUGCAUAGUAAUUACUUA,0.00537 ± 0.0033
12,UCCUGGAUGUCGAACGUUAGUUUUUAGAUA,< 0.0001
13,UCCUGGAACAGGUUGCAUAGUAUUUACAAA,0.0582 ± 0.013
14,UCCUGGAACAGCUUGCUUAGUAUUUACAAA,0.105 ± 0.026
15,UCCUGGAUGUCGAAACAUAGUAUUUAGUUA,0.0131 ± 0.004
16,UCCUGGAUGAGCUUCGAUAGUAUUUAGUAA,0.0558 ± 0.012
17,UCCUGGAUGUCGAACCAUAGUAUUCAGUUA,< 0.0001

# Same assay, conditions: auxiliary factor: none (no GTSF1)
row,Sequence,pre-steady-state target cleavage rate
1,UCCUGGAUGUCGAUGCAUAGAUAAAUCAAA [g11:g17:cont:t1A],< 0.0001
2,UCCUGGAUGUCGAACGUUAGUAUUUCGUUA,< 0.0001
3,UCCUGGAUGUCGAACGAUUCAAUUUAGUUA,< 0.0001
4,UCCUGGUACAGCUUGCAUAGCUAUUUAGUUA,0.0041 ± 0.004
5,UCCUGGAUGUCGAAGCAUAGAAUUUACUUA,< 0.0001
